Data: PMC7862700, “An all-to-all approach to the identification of sequence-specific readers for epigenetic DNA modifications on cytosine”

Columns and labels:
Test in all cases: DAPPL (digital affinity profiling via proximity ligation, sequencing); 10 mM Tris-HCl pH 7.5, 50 mM NaCl, 1 mM DTT, 4% glycerol, room temperature, 30 min; GST-TFs on glutathione beads, 16-mer random dsDNA library, 0.1% formaldehyde crosslink after washing; high values mean tight binding
FEV = biological target: T1, FEV (Homo sapiens, UniProt Q99581 1-238); settings: protein: recombinant; tags: N-terminal GST; dsDNA, one strand shown
T1 sequence: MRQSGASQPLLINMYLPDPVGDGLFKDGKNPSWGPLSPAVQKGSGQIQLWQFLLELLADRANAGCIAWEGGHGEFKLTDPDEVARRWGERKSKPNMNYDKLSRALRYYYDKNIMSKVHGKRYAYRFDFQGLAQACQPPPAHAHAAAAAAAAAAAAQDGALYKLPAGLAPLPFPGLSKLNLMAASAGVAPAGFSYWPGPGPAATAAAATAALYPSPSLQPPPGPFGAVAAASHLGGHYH
Procedure, shortened: (§1)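 Yeast served to express human transcription factors as GST fusions, which were then captured on glutathione beads and labelled with DNA barcodes. Pooled with a tag-only sample, they were incubated with 200 nmole of a 16-mer random double-stranded DNA library for 30 min at room temperature in Tris/NaCl/DTT/glycerol buffer, washed, crosslinked with 0.1% formaldehyde, ligated by proximity, amplified by PCR and sequenced. Dividing each hexamer's read frequency for a factor by its frequency for the tag-only sample gives the binding signal.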

ETV5 = ETV5 (Homo sapiens, UniProt P41161 1-510); settings: protein: recombinant; tags: N-terminal GST; dsDNA, one strand shown
ETV5, sequence (P41161 whole entry): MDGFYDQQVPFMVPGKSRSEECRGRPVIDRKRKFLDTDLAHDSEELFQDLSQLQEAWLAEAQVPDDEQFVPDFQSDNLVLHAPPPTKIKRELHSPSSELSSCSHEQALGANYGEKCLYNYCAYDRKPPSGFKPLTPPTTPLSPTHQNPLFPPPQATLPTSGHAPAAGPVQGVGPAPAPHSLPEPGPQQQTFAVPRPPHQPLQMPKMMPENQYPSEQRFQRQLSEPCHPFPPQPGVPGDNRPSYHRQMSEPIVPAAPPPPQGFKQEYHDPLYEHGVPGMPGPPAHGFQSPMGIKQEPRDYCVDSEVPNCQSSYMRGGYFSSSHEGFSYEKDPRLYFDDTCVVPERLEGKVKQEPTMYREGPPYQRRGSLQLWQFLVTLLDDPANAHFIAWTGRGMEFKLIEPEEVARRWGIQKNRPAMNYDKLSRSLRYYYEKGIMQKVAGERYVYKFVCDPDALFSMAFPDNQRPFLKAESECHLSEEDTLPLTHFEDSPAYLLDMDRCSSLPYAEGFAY
Procedure, shortened: as §1

HSF1 = HSF1 (Homo sapiens, UniProt Q00613 1-529); settings: protein: recombinant; tags: N-terminal GST; chain copies: 3; dsDNA, one strand shown
HSF1, sequence (Q00613 whole entry): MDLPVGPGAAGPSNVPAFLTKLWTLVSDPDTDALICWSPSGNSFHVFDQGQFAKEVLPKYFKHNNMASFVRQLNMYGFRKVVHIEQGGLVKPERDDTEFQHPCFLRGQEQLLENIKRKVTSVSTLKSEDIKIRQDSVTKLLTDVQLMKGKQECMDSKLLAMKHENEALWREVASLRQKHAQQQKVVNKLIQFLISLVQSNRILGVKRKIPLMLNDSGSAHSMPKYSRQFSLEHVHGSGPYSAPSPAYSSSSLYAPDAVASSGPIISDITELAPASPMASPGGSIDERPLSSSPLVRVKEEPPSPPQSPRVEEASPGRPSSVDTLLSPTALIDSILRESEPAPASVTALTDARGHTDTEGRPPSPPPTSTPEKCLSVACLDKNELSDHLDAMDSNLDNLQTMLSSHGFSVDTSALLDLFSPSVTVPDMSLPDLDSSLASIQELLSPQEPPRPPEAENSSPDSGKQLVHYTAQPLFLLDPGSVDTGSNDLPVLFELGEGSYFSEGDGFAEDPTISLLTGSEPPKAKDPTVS
Procedure, shortened: as §1

SPIC = biological target: T2, SPIC (Homo sapiens, UniProt Q8N5J4 1-248); settings: protein: recombinant; tags: N-terminal GST; dsDNA, one strand shown
T2 sequence: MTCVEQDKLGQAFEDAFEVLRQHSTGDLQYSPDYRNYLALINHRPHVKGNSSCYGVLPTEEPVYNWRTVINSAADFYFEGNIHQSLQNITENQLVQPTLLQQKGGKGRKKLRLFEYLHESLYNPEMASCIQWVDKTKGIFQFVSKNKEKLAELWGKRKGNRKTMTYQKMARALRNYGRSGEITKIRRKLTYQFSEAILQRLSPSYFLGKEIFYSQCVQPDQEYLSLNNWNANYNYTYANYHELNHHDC
Procedure, shortened: as §1

ELF4 = ELF4 (Homo sapiens, UniProt Q99607 1-663); settings: protein: recombinant; tags: N-terminal GST; dsDNA, one strand shown
ELF4, sequence (Q99607 whole entry): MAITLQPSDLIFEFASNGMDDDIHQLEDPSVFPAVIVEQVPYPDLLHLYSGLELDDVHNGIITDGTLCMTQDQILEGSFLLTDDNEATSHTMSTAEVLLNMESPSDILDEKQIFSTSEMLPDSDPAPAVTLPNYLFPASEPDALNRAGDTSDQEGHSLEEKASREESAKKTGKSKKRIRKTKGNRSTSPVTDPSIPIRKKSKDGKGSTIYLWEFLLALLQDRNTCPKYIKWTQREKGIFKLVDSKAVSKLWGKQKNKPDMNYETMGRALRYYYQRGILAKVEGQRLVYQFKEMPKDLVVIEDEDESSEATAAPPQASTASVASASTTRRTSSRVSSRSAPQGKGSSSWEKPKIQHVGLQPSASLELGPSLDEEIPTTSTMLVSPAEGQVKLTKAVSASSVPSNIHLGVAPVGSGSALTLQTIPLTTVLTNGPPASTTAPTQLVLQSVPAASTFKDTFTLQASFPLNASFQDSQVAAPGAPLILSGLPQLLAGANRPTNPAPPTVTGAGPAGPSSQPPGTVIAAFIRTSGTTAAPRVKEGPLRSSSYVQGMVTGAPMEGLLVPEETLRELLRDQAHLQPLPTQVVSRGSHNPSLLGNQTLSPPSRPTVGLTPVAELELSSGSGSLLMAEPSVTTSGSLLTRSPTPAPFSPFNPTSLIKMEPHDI
Procedure, shortened: as §1

ELK4 = biological target: T3, ELK4 (Homo sapiens, UniProt P28324-2 1-405); settings: protein: recombinant; tags: N-terminal GST; dsDNA, one strand shown
T3 sequence: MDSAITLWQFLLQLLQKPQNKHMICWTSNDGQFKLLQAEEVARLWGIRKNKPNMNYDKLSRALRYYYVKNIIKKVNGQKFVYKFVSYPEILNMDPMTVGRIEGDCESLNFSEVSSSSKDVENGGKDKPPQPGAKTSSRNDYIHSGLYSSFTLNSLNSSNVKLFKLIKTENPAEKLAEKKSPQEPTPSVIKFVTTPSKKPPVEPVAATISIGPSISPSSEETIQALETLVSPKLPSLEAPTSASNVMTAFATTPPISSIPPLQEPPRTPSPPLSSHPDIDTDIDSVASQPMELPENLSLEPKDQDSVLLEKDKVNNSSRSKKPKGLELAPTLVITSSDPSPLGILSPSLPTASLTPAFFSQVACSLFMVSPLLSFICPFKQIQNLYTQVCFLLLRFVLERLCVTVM
Procedure, shortened: as §1

ETV2 = biological target: T4, ETV2 (Homo sapiens, UniProt O00321 1-342); settings: protein: recombinant; tags: N-terminal GST; dsDNA, one strand shown
T4 sequence: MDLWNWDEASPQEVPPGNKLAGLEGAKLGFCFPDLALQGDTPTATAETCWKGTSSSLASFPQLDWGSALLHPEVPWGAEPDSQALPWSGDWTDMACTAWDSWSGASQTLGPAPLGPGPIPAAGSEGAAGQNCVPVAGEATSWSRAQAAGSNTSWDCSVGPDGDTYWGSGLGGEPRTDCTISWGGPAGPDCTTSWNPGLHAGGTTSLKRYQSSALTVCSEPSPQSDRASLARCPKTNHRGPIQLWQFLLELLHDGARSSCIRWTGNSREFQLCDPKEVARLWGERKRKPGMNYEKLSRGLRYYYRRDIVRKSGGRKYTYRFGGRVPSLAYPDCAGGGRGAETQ
Procedure, shortened: as §1

ELF3 = biological target: T5, ELF3 (Homo sapiens, UniProt P78545 1-371); settings: protein: recombinant; tags: N-terminal GST; dsDNA, one strand shown
T5 sequence: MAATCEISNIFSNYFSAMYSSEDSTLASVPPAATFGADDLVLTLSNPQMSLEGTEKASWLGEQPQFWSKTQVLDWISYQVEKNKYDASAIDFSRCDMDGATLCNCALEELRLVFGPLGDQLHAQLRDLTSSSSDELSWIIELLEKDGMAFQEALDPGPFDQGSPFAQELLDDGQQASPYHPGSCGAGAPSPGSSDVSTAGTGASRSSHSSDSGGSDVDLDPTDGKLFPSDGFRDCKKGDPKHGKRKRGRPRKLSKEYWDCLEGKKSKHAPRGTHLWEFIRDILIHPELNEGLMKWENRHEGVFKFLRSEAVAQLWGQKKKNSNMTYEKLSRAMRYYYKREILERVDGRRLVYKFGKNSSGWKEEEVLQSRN
Procedure, shortened: as §1

CRX = CRX (Homo sapiens, UniProt O43186 1-299); settings: protein: recombinant; tags: N-terminal GST; dsDNA, one strand shown
CRX, sequence (O43186 whole entry): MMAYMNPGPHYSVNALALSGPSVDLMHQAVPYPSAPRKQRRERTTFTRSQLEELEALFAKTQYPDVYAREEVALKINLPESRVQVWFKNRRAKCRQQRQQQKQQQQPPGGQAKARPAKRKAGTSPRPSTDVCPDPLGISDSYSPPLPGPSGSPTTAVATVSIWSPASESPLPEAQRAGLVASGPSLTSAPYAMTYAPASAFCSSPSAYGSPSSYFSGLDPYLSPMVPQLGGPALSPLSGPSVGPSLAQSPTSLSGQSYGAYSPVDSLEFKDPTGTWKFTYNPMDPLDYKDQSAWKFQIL
Procedure, shortened: as §1

ETV1 = ETV1 (Homo sapiens, UniProt P50549 1-477); settings: protein: recombinant; tags: N-terminal GST; dsDNA, one strand shown
ETV1, sequence (P50549 whole entry): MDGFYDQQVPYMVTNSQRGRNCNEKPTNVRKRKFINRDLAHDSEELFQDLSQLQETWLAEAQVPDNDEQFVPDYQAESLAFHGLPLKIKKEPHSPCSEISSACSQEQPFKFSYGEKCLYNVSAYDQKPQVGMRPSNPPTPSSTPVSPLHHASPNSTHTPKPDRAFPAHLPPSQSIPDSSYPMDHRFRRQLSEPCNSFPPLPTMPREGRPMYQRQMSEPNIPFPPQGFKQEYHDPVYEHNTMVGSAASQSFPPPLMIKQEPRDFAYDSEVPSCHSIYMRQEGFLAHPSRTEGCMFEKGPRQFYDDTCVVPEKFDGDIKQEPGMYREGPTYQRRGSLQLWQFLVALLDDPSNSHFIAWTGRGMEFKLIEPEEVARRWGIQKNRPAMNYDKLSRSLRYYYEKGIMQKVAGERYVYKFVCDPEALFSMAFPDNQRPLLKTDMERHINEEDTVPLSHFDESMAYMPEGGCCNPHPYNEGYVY
Procedure, shortened: as §1

ERF = biological target: T6, ERF (Homo sapiens, UniProt P50548 1-548); settings: protein: recombinant; tags: N-terminal GST; dsDNA, one strand shown
T6 sequence: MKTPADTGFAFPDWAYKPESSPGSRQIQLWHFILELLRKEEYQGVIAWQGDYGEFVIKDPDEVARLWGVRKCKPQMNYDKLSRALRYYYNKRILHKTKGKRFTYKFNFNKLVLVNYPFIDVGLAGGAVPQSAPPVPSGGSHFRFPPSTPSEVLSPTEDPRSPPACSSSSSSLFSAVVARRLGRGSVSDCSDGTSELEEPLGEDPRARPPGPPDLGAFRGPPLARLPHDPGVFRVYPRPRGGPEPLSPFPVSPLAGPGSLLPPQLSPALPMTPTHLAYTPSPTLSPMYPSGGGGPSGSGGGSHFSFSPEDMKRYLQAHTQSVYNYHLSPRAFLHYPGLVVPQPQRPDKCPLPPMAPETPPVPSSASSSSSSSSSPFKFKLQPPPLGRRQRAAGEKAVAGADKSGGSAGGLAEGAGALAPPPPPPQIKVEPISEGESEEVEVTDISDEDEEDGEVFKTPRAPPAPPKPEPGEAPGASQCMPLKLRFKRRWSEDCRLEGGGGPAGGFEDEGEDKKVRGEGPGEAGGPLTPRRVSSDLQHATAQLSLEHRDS
Procedure, shortened: as §1

ETV3L = biological target: T7, ETV3L (Homo sapiens, UniProt Q6ZN32 1-361); settings: protein: recombinant; tags: N-terminal GST; dsDNA, one strand shown
T7 sequence: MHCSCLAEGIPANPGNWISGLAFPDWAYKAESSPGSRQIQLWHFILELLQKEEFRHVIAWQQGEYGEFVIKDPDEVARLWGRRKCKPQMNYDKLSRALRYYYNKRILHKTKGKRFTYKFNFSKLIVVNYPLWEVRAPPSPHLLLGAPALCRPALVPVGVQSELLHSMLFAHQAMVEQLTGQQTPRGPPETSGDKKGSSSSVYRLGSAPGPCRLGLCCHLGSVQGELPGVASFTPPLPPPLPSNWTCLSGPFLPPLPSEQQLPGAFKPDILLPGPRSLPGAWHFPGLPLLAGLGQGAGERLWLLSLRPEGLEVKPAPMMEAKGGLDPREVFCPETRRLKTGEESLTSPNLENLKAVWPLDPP
Procedure, shortened: as §1

ETS2 = biological target: T8, ETS2 (Homo sapiens, UniProt P15036 1-469); settings: protein: recombinant; tags: N-terminal GST; dsDNA, one strand shown
T8 sequence: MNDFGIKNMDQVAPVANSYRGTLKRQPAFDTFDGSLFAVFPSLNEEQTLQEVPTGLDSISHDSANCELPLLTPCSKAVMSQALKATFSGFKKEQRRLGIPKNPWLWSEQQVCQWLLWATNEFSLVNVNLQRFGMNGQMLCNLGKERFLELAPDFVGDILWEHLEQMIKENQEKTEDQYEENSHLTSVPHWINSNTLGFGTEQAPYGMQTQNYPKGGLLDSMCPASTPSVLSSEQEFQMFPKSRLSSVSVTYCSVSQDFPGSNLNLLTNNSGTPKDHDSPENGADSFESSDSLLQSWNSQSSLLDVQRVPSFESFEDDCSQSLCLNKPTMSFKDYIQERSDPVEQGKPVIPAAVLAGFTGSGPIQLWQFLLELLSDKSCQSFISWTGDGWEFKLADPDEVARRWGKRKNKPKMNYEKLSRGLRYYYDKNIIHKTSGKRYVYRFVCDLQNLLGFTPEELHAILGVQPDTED
Procedure, shortened: as §1

ETV7 = biological target: T9, ETV7 (Homo sapiens, UniProt Q9Y603 1-341); settings: protein: recombinant; tags: N-terminal GST; dsDNA, one strand shown
T9 sequence: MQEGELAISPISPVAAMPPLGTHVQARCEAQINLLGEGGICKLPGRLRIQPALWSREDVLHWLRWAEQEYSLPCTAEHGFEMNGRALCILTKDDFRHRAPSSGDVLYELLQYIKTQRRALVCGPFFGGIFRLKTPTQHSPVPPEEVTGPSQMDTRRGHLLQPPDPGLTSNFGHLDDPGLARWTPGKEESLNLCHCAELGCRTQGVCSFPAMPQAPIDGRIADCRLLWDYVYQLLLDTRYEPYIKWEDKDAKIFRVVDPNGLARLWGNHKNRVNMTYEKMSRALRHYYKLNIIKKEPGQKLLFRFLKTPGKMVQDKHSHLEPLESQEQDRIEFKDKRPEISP
Procedure, shortened: as §1

ELF5 = biological target: T10, ELF5 (Homo sapiens, UniProt Q9UKW6-2 1-255); settings: protein: recombinant; tags: N-terminal GST; dsDNA, one strand shown
T10 sequence: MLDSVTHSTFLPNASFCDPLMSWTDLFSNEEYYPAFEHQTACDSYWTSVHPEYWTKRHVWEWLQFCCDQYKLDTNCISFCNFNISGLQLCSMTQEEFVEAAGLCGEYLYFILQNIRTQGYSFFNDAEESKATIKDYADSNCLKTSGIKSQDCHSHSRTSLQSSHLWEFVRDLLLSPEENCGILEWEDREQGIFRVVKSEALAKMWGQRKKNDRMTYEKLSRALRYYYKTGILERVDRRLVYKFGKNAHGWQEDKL
Procedure, shortened: as §1

ETV3 = biological target: T11, ETV3 (Homo sapiens, UniProt P41162-2 1-143); settings: protein: recombinant; tags: N-terminal GST; dsDNA, one strand shown
T11 sequence: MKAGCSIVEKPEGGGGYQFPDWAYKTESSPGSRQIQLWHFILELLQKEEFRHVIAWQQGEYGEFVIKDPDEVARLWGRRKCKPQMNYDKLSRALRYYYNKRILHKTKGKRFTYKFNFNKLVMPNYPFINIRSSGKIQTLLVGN
Procedure, shortened: as §1

ETV6 = ETV6 (Homo sapiens, UniProt P41212 1-452); settings: protein: recombinant; tags: N-terminal GST; dsDNA, one strand shown
ETV6, sequence (P41212 whole entry): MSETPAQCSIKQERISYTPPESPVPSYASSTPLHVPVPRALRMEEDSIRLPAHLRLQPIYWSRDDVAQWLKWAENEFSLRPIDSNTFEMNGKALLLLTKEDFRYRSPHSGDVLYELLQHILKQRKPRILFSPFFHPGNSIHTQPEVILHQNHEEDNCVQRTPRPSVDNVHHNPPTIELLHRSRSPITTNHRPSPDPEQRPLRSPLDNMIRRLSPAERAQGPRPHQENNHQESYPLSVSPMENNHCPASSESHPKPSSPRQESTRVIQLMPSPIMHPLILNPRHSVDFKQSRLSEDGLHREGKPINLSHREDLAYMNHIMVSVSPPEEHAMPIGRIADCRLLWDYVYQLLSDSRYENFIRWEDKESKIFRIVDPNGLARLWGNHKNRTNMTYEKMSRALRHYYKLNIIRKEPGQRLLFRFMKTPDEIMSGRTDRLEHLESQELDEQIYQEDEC
Procedure, shortened: as §1

GCTCGA
binding signal (FEV): 1.25 fold enrichment (6-mer frequency, TF over GST control)
binding signal (ETV5): 1.22 fold enrichment (6-mer frequency, TF over GST control)
binding signal (HSF1): 1.74 fold enrichment (6-mer frequency, TF over GST control)
binding signal (SPIC): 1.31 fold enrichment (6-mer frequency, TF over GST control)
binding signal (ELF4): 1.25 fold enrichment (6-mer frequency, TF over GST control)
binding signal (ELK4): 1.29 fold enrichment (6-mer frequency, TF over GST control)
binding signal (ETV2): 1.07 fold enrichment (6-mer frequency, TF over GST control)
binding signal (ELF3): 1.24 fold enrichment (6-mer frequency, TF over GST control)
binding signal (CRX): 1.17 fold enrichment (6-mer frequency, TF over GST control)
binding signal (ETV1): 1.07 fold enrichment (6-mer frequency, TF over GST control)
binding signal (ERF): 1.24 fold enrichment (6-mer frequency, TF over GST control)
binding signal (ETV3L): 1.26 fold enrichment (6-mer frequency, TF over GST control)
binding signal (ETS2): 1.19 fold enrichment (6-mer frequency, TF over GST control)
binding signal (ETV7): 1.11 fold enrichment (6-mer frequency, TF over GST control)
binding signal (ELF5): 1.1 fold enrichment (6-mer frequency, TF over GST control)
binding signal (ETV3): 1.14 fold enrichment (6-mer frequency, TF over GST control)
binding signal (ETV6): 1.25 fold enrichment (6-mer frequency, TF over GST control)
